High-throughput results (PubChem)
Compounds with a hit are over-represented: about 6.6% of the library has one in this group of screens.
MCF10A rereplic: A quantitative high throughput screen for small molecules that induce DNA re-replication in MCF 10a normal breast cells; MCF 10A DNA re-replication, Hoechst nuclear intensity, 48 h; Potency, µM (highest dose often 46.1 µM), most hits filed as activators; actives 2.9% (n = 350,000); note: nearly all actives have a fitted effect of over 50% in size
PTAP TSG101 blk: qHTS Assay for Iinhibitors of HIV-1 Budding by Blocking the Interaction of PTAP/TSG101; Tumor susceptibility gene 101 protein (Homo sapiens), Q99816; Fluorescence polarization, FITC-PTAP peptide / Tsg101 binding; Potency, µM (doses to about 115 µM), actives largely listed as inhibitors; 340,000 tested, under 10 active; AID 493005, 2010; active = well fitted inhibition curve with a large enough effect in the main read-out, with a control signal flat, not every such curve was filed as active; inconclusive = small, poorly fitted or top-dose-only effect, or effect the other way, or a change in a side signal; inactive = no such curve, though single readings can be large or run the other way
Target sequence (Q99816 whole entry, looked up): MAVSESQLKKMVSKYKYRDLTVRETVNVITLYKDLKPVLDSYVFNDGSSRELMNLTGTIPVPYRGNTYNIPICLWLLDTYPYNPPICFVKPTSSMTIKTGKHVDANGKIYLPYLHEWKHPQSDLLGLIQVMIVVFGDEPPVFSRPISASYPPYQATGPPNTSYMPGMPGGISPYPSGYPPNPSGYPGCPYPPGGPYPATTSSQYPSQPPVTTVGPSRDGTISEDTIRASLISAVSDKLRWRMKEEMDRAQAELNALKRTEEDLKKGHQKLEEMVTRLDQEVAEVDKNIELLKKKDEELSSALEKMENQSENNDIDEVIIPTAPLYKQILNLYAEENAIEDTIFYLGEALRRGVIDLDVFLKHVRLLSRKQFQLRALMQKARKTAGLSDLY
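Fluorescence polarization binding of Tsg101 binding domain (10 uM final) to FITC-labeled PTAP peptide (50 nM final) in HEPES pH 7.5 buffer with NaCl, Tween 20, EDTA, TCEP. Compounds added before peptide; binding 20 min at RT.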
KB-V1 MDR tox: qHTS assay for MDR1-selective chemotherapeutics: Primary screen using the drug-selected MDR subline cells KB-V1; KB-V1 MDR cells viability, CellTiter-Glo, 72 h; Potency, µM (titrated, usually from 46.1 µM), most hits filed as cytotoxic; actives 3.4% (n = 400,000); note: nearly all actives have a fitted effect of over 60% in size
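qHTS viability screen in drug-selected KB-V1 MDR cells: 72 h compound treatment at 37 degrees C, ATP luminescence end point.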
KB-3-1 tox: qHTS assay for MDR1-selective chemotherapeutics: Primary screen using the parental adenocarcinoma cell KB-3-1 | actives 1.4% (n = 400,000) | KB-3-1 viability, CellTiter-Glo ATP luminescence, 72 h | Potency, µM (top dose mostly 46.1 µM), most hits filed as cytotoxic | AID 1347075, 2019; note: nearly all actives have a fitted effect of over 60% in size
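Multi-concentration cytotoxicity screen in KB-3-1 cells grown in DMEM lacking phenol red with 10% FBS. After 72 h at 37 °C with compound, ATP-dependent luminescence was recorded.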
SW480 rereplic: A quantitative high throughput screen for small molecules that induce DNA re-replication in SW480 colon adenocarcinoma cells; AID 624297, 2012; SW480 DNA re-replication, Hoechst DNA content imaging, 48 h; Potency, µM (highest dose often 46.1 µM), hits mostly activators; actives 1.8% (n = 340,000); note: nearly all actives have a fitted effect of over 55% in size
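Readout is total intensity of Hoechst-stained nuclei, excited at 405 nm and collected at 500-530 nm. Compound treatment lasted 48 hr at 37 C in 5% CO2 before staining.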
RGS4 inhibitor: Inhibitors of Regulator of G Protein Signaling (RGS) 4: qHTS; Transcreener GDP fluorescence polarization, RGS4-accelerated GTP hydrolysis; AID 504845, 2011; actives 0.039% (n = 390,000); Potency, µM (highest dose often 114 µM), hits mostly inhibitors; note: nearly all actives have a fitted effect of over 75% in size
Target sequence (P49798 whole entry, looked up): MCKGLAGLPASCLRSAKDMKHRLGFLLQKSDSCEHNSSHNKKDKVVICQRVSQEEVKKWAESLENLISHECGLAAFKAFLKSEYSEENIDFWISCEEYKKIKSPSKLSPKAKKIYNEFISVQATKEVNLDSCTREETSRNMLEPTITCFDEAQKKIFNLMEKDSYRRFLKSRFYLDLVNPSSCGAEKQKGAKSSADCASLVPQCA
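MLSMR compounds (23 nl, pin-transferred) preincubated 10 min at room temperature with a 500nM (2x) first reagent, then RGS4 at 900nM (2x) plus Transcreener GDP mix added; fluorescence polarization (620/688 nm) read before and after 90 min at 30 °C.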
Of the large screens only hits and unclear results are named; the others gave an inactive call; ! = not confirmed by another sample. Unless noted, calls come from the whole dose curve; as a rule, active = well fitted curve in the direction sought with a large enough effect; inconclusive = small, poorly fitted or top-dose-only effect, or another doubt; inactive = no such curve, though single readings can be large; an effect the other way counts as inactive or inconclusive.

CN(c1ccc(C(=O)N2CCOCC2)cc1[N+](=O)[O-])C1CCCCC1	KB-V1 MDR tox 23.1µM (no result: PTAP TSG101 blk)
O=C1C=C(Nc2ccc(F)cc2)c2ccccc2C1=O	MCF10A rereplic inconclusive, KB-V1 MDR tox 21µM, KB-3-1 tox inconclusive, SW480 rereplic 9.2µM
O=C(CCC(=O)OCC(=O)c1cccc([N+](=O)[O-])c1)NC1CCCCC1	SW480 rereplic 2.59µM
CCCCn1c(SCC(=O)NC(C)CC)nc2ccc(N3CCOCC3)cc2c1=O (configuration not stated)	KB-V1 MDR tox 3.3µM
Cc1nn(C)c(C(=O)Nc2ccn(Cc3ccccc3F)n2)c1[N+](=O)[O-]	KB-V1 MDR tox 26µM (no result: PTAP TSG101 blk)
Cc1cccc(N2C(=O)CC(Sc3nc(C)c4c(n3)CCCC4)C2=O)c1 (configuration not stated)	KB-V1 MDR tox 16µM, SW480 rereplic 5.8µM
COc1ccc(-c2nc3ccc(N4CCCC4)cc3c(=O)[nH]2)cc1OC	MCF10A rereplic 23µM, KB-V1 MDR tox inconclusive, KB-3-1 tox inconclusive, SW480 rereplic 11µM
COc1ccccc1NC(=O)C1=C(C)Nc2nc(SCc3ccccc3)nn2C1c1cccc(O)c1 (configuration not stated)	none (no result: MCF10A rereplic, PTAP TSG101 blk, SW480 rereplic)
Cc1nn(C(C)(C)C)c(OC(=O)c2cccc(F)c2)c1Sc1ccccc1	none (no result: MCF10A rereplic, PTAP TSG101 blk, SW480 rereplic)
OC(CNCC1COc2ccccc2O1)COCc1cccs1 (configuration not stated)	KB-V1 MDR tox 21µM, KB-3-1 tox inconclusive
Cc1ccc(C(c2nnnn2CCc2ccccc2)N2CCC(C)CC2)cc1 (configuration not stated)	MCF10A rereplic inconclusive, KB-V1 MDR tox 18.4µM, KB-3-1 tox inconclusive
CS(=O)(=O)c1ccc(CNC(=O)C2(C(F)(F)F)CC(CCCO)CCCO2)cc1 (configuration not stated)	KB-V1 MDR tox inconclusive, KB-3-1 tox 5.8µM
COc1ccc(CC(NC(C)=O)C(=O)NC2CCN(c3nc(C)cc(C)c3C#N)CC2)cc1 (configuration not stated)	none
Cc1ccc(S(=O)(=O)N2CCCCC2CCNC(=O)C(=O)NCc2ccccc2C)cc1 (configuration not stated)	MCF10A rereplic inconclusive, KB-V1 MDR tox 9.2µM, KB-3-1 tox inconclusive, SW480 rereplic 21µM
Cc1c(C(=O)N2CCOCC2)sc2ncnc(N3CCc4ccccc4C3)c12	none
COC(=O)c1c(NC(=O)C2SC(=NC3CCCCC3)C(C(N)=O)=C2N)sc2c1CCCC2 (configuration not stated)	MCF10A rereplic inconclusive
CC(=O)Nc1ccc(NC(=O)COC(=O)c2c3c(nc4ccccc24)CCN(Cc2ccccc2)C3)cc1	MCF10A rereplic inconclusive
COCCCNC(=O)c1sc2ncnc(N3CCc4ccccc4C3)c2c1C	MCF10A rereplic 15µM, KB-3-1 tox inconclusive, SW480 rereplic 21µM
CCc1c(C)sc2nc3c(C(=O)N4CCOCC4)cc(C(=O)c4cc(F)ccc4O)cn3c(=O)c12	MCF10A rereplic inconclusive
O=C(NCc1ccccn1)C1(C(F)(F)F)CC(CCCO)CCCO1 (configuration not stated)	none (no result: MCF10A rereplic, PTAP TSG101 blk, KB-V1 MDR tox, KB-3-1 tox, SW480 rereplic)
Cn1ccc2c(OCC(=O)NCc3ccccc3Cl)cccc2c1=O	none (no result: MCF10A rereplic, PTAP TSG101 blk, SW480 rereplic)
CCN(C(=O)CSc1nc2ccccc2n1CC(=O)NCc1ccc(OC)cc1)c1ccccc1	none (no result: MCF10A rereplic, PTAP TSG101 blk, SW480 rereplic)
CC(=O)OCCc1c2ccccc2c(CCCN(C)C)c2ccccc12	MCF10A rereplic 18µM, SW480 rereplic inconclusive
Cc1ccc2c(c1)C1(C=CC(=O)C=C1)CC(=O)N2C	none (no result: MCF10A rereplic, PTAP TSG101 blk, KB-V1 MDR tox, KB-3-1 tox, SW480 rereplic)
O=C(c1cccs1)N(Cc1cccc(Cl)c1)C1CCS(=O)(=O)C1 (configuration not stated)	KB-V1 MDR tox 15µM
CCOC(=O)c1ccc(NC(=O)C2=C(C)C(=O)OC23CCCCCC3)cc1	none (no result: MCF10A rereplic, PTAP TSG101 blk, SW480 rereplic)
CCN1CCN(c2oc(-c3ccc(COc4ccc(C)cc4)o3)nc2C#N)CC1	none (no result: MCF10A rereplic, PTAP TSG101 blk, SW480 rereplic)
COc1cc(-c2ccc3ncnc(NCC4CCCO4)c3c2)cc(OC)c1OC (configuration not stated)	none (no result: MCF10A rereplic, PTAP TSG101 blk, SW480 rereplic, RGS4 inhibitor)
CC1CN(c2c(F)c(N)c3c(=O)c(C(=O)O)cn(C4CC4)c3c2F)CC(C)N1 (configuration not stated)	none (no result: PTAP TSG101 blk, KB-V1 MDR tox, KB-3-1 tox, RGS4 inhibitor)
O=C1CCCN2N=C(SCC(=O)Nc3ccc(OC(F)(F)F)cc3)SC2=N1	none
CCC1=Nc2cc(C(=O)NCc3ccco3)ccc2Sc2ccc(C)cc21	MCF10A rereplic 1.5µM, KB-V1 MDR tox 0.16µM, KB-3-1 tox inconclusive, SW480 rereplic 1µM
CCCCOc1ccc(CNC(=O)C2CCCN(c3nnc(-n4c(C)ccc4C)s3)C2)cc1 (configuration not stated)	KB-V1 MDR tox inconclusive, KB-3-1 tox inconclusive (no result: MCF10A rereplic, PTAP TSG101 blk, SW480 rereplic)
Cc1cccc(CCNC(=O)C2CCC(CNS(=O)(=O)c3c(C)cc(C)cc3C)CC2)c1 (configuration not stated)	none (no result: MCF10A rereplic, PTAP TSG101 blk, KB-V1 MDR tox, KB-3-1 tox, SW480 rereplic)
Cc1ccc(Cl)cc1N1CCN(C(=O)Cc2csc(Nc3nc(=S)[nH]c4ccccc34)n2)CC1	MCF10A rereplic inconclusive, KB-V1 MDR tox inconclusive
c1csc(-c2nn3c(Cn4nnc5ccccc54)nnc3s2)c1	KB-V1 MDR tox 15µM, KB-3-1 tox inconclusive
CC1CCN(c2oc(-c3ccc(COc4ccccc4)o3)nc2C#N)CC1	none (no result: MCF10A rereplic, PTAP TSG101 blk, SW480 rereplic)
O=C(O)CSc1cc(C(=O)c2cc(F)ccc2O)cn2c(=O)c3c(-c4ccccc4)csc3nc12	MCF10A rereplic 13µM, RGS4 inhibitor inconclusive
O=C(NCc1ccccc1)C1(C(F)(F)F)CC(CCCO)CCCO1 (configuration not stated)	none
CCn1c(SCC(=O)Nc2cccc(OC)c2)nnc1-c1ccc(Cl)cc1	KB-V1 MDR tox 12µM, KB-3-1 tox inconclusive (no result: PTAP TSG101 blk)
NC(=O)c1cc2c3ccccc3ccn2c1-c1ccccc1	MCF10A rereplic inconclusive, KB-V1 MDR tox 0.65µM, KB-3-1 tox 1.2µM, SW480 rereplic 0.73µM
O=C(C[n+]1cccc(Br)c1)c1ccc(I)cc1	none (no result: MCF10A rereplic, PTAP TSG101 blk, SW480 rereplic, RGS4 inhibitor)
COc1cccc(N2CCN(C(=S)Nc3cc(C)cc(C)c3)CC2)c1	MCF10A rereplic 11µM, KB-V1 MDR tox inconclusive, SW480 rereplic inconclusive
CCOC(=O)C1=C(CSc2nc(CC)c(C)cc2C#N)OC(N)=C(C#N)C1c1ccccc1 (configuration not stated)	MCF10A rereplic inconclusive
O=C1C=CC(O)(c2cc(=O)c3c(O)cc(O)cc3o2)C=C1	MCF10A rereplic 1.46µM, KB-V1 MDR tox 5.8µM, KB-3-1 tox inconclusive, SW480 rereplic 4.11µM, RGS4 inhibitor inconclusive
Cc1ccccc1CSCC(=O)Nc1ccccc1-c1ccccc1	KB-V1 MDR tox 23µM, SW480 rereplic inconclusive
CN(C)P(=O)(Nc1cccc2ccccc12)Nc1cccc2ccccc12	KB-V1 MDR tox 12µM
Cc1ccc2oc(C(=O)N(Cc3ccc(N(C)C)cc3)CC3CCCO3)c(C)c2c1 (configuration not stated)	MCF10A rereplic inconclusive, KB-V1 MDR tox inconclusive
O=c1[nH]c2c(-c3nc(-c4ccc(F)cc4)cs3)c(O)cn2c2ccc(Br)cc12	none (no result: MCF10A rereplic, PTAP TSG101 blk, SW480 rereplic, RGS4 inhibitor)
